Reference: PubChem BioAssay AID1159580 (chemical genetic matrix, 2015)
Hit rate of the full screen: of about 5,500 compounds, about 2,000 (36%) were called active. Not shown: some 18% with an inconclusive outcome. Rule as the data show it: active = normalized growth mostly below about 0.91 (no sharp cut-off); inconclusive = no clear call, values can overlap the other calls; inactive = mostly above about 0.92. The list shows a part of the results.

Experiment: chemical genetic growth profiling, strain panel (AID 1159580);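 also: tested at 20 µM; growth read once vehicle control cultures reached saturation at 30 °C; 1 = growth at the plate median or of vehicle wells; lower values mean less growth of the strain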
Details: growth OD

Measured: normalized growth

O=C(CCc1ccc(O)cc1)c1c(O)cc(O)cc1O[C@@H]1O[C@H](CO)[C@@H](O)[C@H](O)[C@H]1O
inactive: S. cerevisiae deletion strains, locus YJR075W, strain HOC1, active compounds read low 1.05 | S. cerevisiae deletion strains, locus YKL009W, strain mrt4, active compounds read low 0.978 | S. cerevisiae deletion strains, locus YKL068W, active compounds read low 1 | S. cerevisiae deletion strains, locus YKL085W, strain MDH1 (second series), active compounds read low 0.988 | S. cerevisiae deletion strains, locus YKL085W, strain MDH1, active compounds read low 0.988 | S. cerevisiae deletion strains, locus YKL160W, strain elf1, active compounds read low 1.01 | S. cerevisiae deletion strains, locus YKR001C, strain vps1, active compounds read low 1 | S. cerevisiae deletion strains, locus YKR026C, strain gcn3, active compounds read low 1.01 | S. cerevisiae deletion strains, locus YKR091W, strain srl3, active compounds read low 1.01 | S. cerevisiae deletion strains, locus YLL001W, strain dnm1, active compounds read low 1.01 | S. cerevisiae deletion strains, locus YLL026W, active compounds read low 1.02 | S. cerevisiae deletion strains, locus YLL041C, strain sdh2, active compounds read low 1.01 | S. cerevisiae deletion strains, locus YLR027C, strain aat2, active compounds read low 1.01 | S. cerevisiae deletion strains, locus YLR039C, strain RIC1, active compounds read low 1.08 | S. cerevisiae deletion strains, locus YLR058C, strain SHM2, active compounds read low 1.01 | S. cerevisiae deletion strains, locus YLR102C, strain apc9, active compounds read low 1.01 | S. cerevisiae deletion strains, locus YLR113W, strain HOG1, active compounds read low 0.956 | S. cerevisiae deletion strains, locus YLR221C, strain rsa3, active compounds read low 1.02 | S. cerevisiae deletion strains, locus YLR258W, strain gsy2, active compounds read low 1.04 | S. cerevisiae deletion strains, locus YLR262C, strain YPT6 (second series), active compounds read low 1.02 | S. cerevisiae deletion strains, locus YLR262C, strain YPT6, active compounds read low 1.14 | S. cerevisiae deletion strains, locus YLR268W, strain sec22, active compounds read low 1 | S. cerevisiae deletion strains, locus YLR320W, strain mms22, active compounds read low 1.02 | S. cerevisiae deletion strains, locus YLR330W, strain CHS5, active compounds read low 1.01 | S. cerevisiae deletion strains, locus YLR342W, strain FKS1 (second series), active compounds read low 1.01 | S. cerevisiae deletion strains, locus YLR342W, strain FKS1, active compounds read low 1.02 | S. cerevisiae deletion strains, locus YLR357W, strain rsc2, active compounds read low 1 | S. cerevisiae deletion strains, locus YLR370C, strain arc18, active compounds read low 1.01 | S. cerevisiae deletion strains, locus YLR371W, strain rom2, active compounds read low 0.997 | S. cerevisiae deletion strains, locus YLR384C, strain iki3, active compounds read low 1.03 | S. cerevisiae deletion strains, locus YLR418C, strain cdc73, active compounds read low 1.03 | S. cerevisiae deletion strains, locus YML016C, strain PPZ1, active compounds read low 1.02 | S. cerevisiae deletion strains, locus YML032C, strain rad52, active compounds read low 0.986 | S. cerevisiae deletion strains, locus YML120C, strain ndi1, active compounds read low 1.01 | S. cerevisiae deletion strains, locus YML124C, strain tub3, active compounds read low 0.993 | S. cerevisiae deletion strains, locus YMR058W, strain fet3, active compounds read low 1.02 | S. cerevisiae deletion strains, locus YMR078C, strain ctf18, active compounds read low 0.991 | S. cerevisiae deletion strains, locus YMR125W, strain sto1, active compounds read low 1.02 | S. cerevisiae deletion strains, locus YMR129W, active compounds read low 1.01 | S. cerevisiae deletion strains, locus YMR205C, strain PFK2, active compounds read low 1.02 | S. cerevisiae deletion strains, locus YMR223W, strain ubp8, active compounds read low 0.992 | S. cerevisiae deletion strains, locus YMR231W, strain pep5, active compounds read low 1.01 | S. cerevisiae deletion strains, locus YMR263W, strain SAP30, active compounds read low 1.03 | S. cerevisiae deletion strains, locus YMR307W, strain GAS1, active compounds read low 1.23 | S. cerevisiae deletion strains, locus YNL067W, strain RPL9B, active compounds read low 1.04 | S. cerevisiae deletion strains, locus YNL071W, strain lat1, active compounds read low 1.01 | S. cerevisiae deletion strains, locus YNL153C, strain GIM3, active compounds read low 1.04 | S. cerevisiae deletion strains, locus YNL183C, strain NPR1, active compounds read low 0.937 | S. cerevisiae deletion strains, locus YNL209W, strain ssb2, active compounds read low 1.01 | S. cerevisiae deletion strains, locus YNL233W, strain BNI4, active compounds read low 1.03 | S. cerevisiae deletion strains, locus YNL248C, strain rpa49, active compounds read low 1.01 | S. cerevisiae deletion strains, locus YNL250W, strain rad50, active compounds read low 0.986 | S. cerevisiae deletion strains, locus YNL271C, strain bni1, active compounds read low 0.992 | S. cerevisiae deletion strains, locus YNL298W, strain CLA4, active compounds read low 0.998 | S. cerevisiae deletion strains, locus YNL307C, strain MCK1, active compounds read low 0.991 | S. cerevisiae deletion strains, locus YNL322C, strain KRE1 (second series), active compounds read low 1.02 | S. cerevisiae deletion strains, locus YNL322C, strain KRE1, active compounds read low 1.02 | S. cerevisiae deletion strains, locus YNR049C, strain mso1, active compounds read low 1.02 | S. cerevisiae deletion strains, locus YNR052C, strain pop2, active compounds read low 0.982 | S. cerevisiae deletion strains, locus YOL012C, strain htz1 0.98 | S. cerevisiae deletion strains, locus YOL147C, strain pex11, active compounds read low 0.996 | S. cerevisiae deletion strains, locus YOR001W, strain rrp6, active compounds read low 1.04 | S. cerevisiae deletion strains, locus YOR061W, strain CKA2, active compounds read low 1.02 | S. cerevisiae deletion strains, locus YOR069W, strain VPS5, active compounds read low 1.01 | S. cerevisiae deletion strains, locus YOR070C, strain gyp1, active compounds read low 1 | S. cerevisiae deletion strains, locus YOR080W, strain dia2, active compounds read low 1.03 | S. cerevisiae deletion strains, locus YOR083W, strain WHI5, active compounds read low 1.01 | S. cerevisiae deletion strains, locus YOR106W, strain vam3, active compounds read low 1.01 | S. cerevisiae deletion strains, locus YOR136W, strain idh2, active compounds read low 0.994 | S. cerevisiae deletion strains, locus YOR144C, strain elg1, active compounds read low 1 | S. cerevisiae deletion strains, locus YOR184W, strain ser1, active compounds read low 1.03 | S. cerevisiae deletion strains, locus YOR231W, strain MKK1, active compounds read low 0.993 | S. cerevisiae deletion strains, locus YOR265W, strain rbl2, active compounds read low 1.01 | S. cerevisiae deletion strains, locus YOR270C, strain vph1, active compounds read low 1.03 | S. cerevisiae deletion strains, locus YOR290C, strain snf2, active compounds read low 0.988 | S. cerevisiae deletion strains, locus YOR316C, strain cot1, active compounds read low 1.02 | S. cerevisiae deletion strains, locus YPL051W, strain arl3, active compounds read low 1.01 | S. cerevisiae deletion strains, locus YPL078C, strain atp4, active compounds read low 1.02 | S. cerevisiae deletion strains, locus YPL106C, strain sse1, active compounds read low 1.02 | S. cerevisiae deletion strains, locus YPL240C, strain hsp82, active compounds read low 1.01 | S. cerevisiae deletion strains, locus YPL241C, strain CIN2, active compounds read low 1.02 | S. cerevisiae deletion strains, locus YPL256C, strain CLN2, active compounds read low 0.966 | S. cerevisiae deletion strains, locus YPR119W, strain clb2, active compounds read low 0.992 | S. cerevisiae deletion strains, locus YPR141C, strain kar3, active compounds read low 0.987 | S. cerevisiae deletion strains, locus YPR163C, strain tif3, active compounds read low 0.993 | S. cerevisiae deletion strains, locus YPR167C, strain met16, active compounds read low 1.01 | S. cerevisiae deletion strains, strain wtn01, active compounds read low 1 | S. cerevisiae strains, strain wild type, active compounds read low 1.02
